Screens deposited in PubChem BioAssay by National Center for Advancing Translational Sciences (NCATS).
Pf Dd2 inh = blocks in vitro growth of P. falciparum Dd2 | P. falciparum Dd2 growth, SYBR Green, 72 h | Potency, µM (doses to about 28.9 µM), for inactives: at the highest dose activity, negative = inhibition, usual class: inhibitors | 120,000 tested, 4.3% active; active means well fitted inhibition curve with a large enough effect;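 further: plate controls were DMSO vehicle for no effect and reference drug for full effect; nearly all actives have a fitted effect of over 65% in size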
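Infected erythrocytes (Dd2, 0.3% parasitemia, 2.5% hematocrit final) are added to compound in RPMI-1640/Albumax II medium, grown 72 h at 37C in low oxygen, then lysed with saponin/Triton-X containing SYBR Green and read by fluorescence.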
Starred values were filed as active, the others as inactive; i = inactive; [ ] = dose if it differs, or a comment. Many of the other results were omitted from the sample, so hits are more common in it than they were. Potency means the concentration at half of the fitted maximal effect.

SMILES	Pf Dd2 inh
Cc1cc(NC(=O)c2ccc3c(c2)N(C)C2CCCCN2C3=O)ccc1F (configuration not stated)	-8.2%
COc1cc(C(=O)Nc2ccc3c(c2)N(C2CCCC2)C(=O)c2ccccc2S3)cc(OC)c1OC	8.91µM*
O=C(c1ccc(CN2CCCCC2)cc1)N1CCOC2(CNCCOC2)C1 (configuration not stated)	2.6%
CCc1ccc(NC(=O)c2ccc(F)c(S(=O)(=O)N3CCc4ccccc4C3)c2)cc1	15.8%
COCCNC(=O)C1c2ccccc2C(=O)N(C2CCCC2)C12CCCC2 (configuration not stated)	2.9%
CN1CCC(N2CCN(S(=O)(=O)c3ccccc3F)CC2)C1=O (configuration not stated)	13.8%
Cc1cc(C(F)(F)F)nc(CNc2cc(C)nc3c(C)c(C)nn23)n1	10.8%
CC[C@@]1(C(=O)O)C[C@H](C(=O)N(C)CCO)[C@H](c2ccc(F)cc2)N1C	1.8%
CNC(=O)[C@@H](c1ccccc1)N1CCC[C@H]1C(=O)N1CCN(C(C)=O)CC1	7.7%[44.1 µM]
CCN(CCc1nc2ccc(F)cc2[nH]1)C(=O)c1cc2n(n1)CCN(C)C2	-13.5%
O=C(NCc1ccc(F)cc1)c1nc(-c2ccccc2)c2cnccn12	3.98µM*
Cc1cc(NC(=O)CSc2nc3c([nH]c4ccccc43)c(=O)n2-c2ccccc2)no1	-25.8%
CCN(C(=O)Cn1c(=O)n(-c2ccccc2)c(=O)c2ccc(C(=O)NCc3ccc4c(c3)OCO4)cc21)c1cccc(C)c1	7.08µM*
Nc1nc(C2CC(NC(=O)Cc3csc(-c4ccccc4)n3)C2)cc(=O)[nH]1 (configuration not stated)	0.4%
CC(C)COc1ccc(C(=O)NCC2(N3CCN(C)CC3)CCCCC2)cc1	10µM*
COC(=O)c1ccc(Cl)cc1NC(=O)N1CCC(CN2CCCC2)CC1	-0.5%
COc1ccc(C(=O)N2CC[C@H](CO)[C@H](NC(=O)C3CC3)C2)cc1F	-4.5%
COCC(=O)N[C@H]1C[C@@H](CO)N(Cc2sccc2C)C1	-21.5%
Cc1cc(NC(=O)Nc2nnc(N(C)C3CCCCC3)s2)ccc1Br	-23.5%[5.79 µM]
O=C(c1n[nH]c(=O)c2ccccc12)N1CCC(Cc2noc(C3CCOCC3)n2)C1 (configuration not stated)	5.6%
CCOc1ccc2c(n1)CCN(C(=O)CC1CCCC1)C2	-11.2%
CCOC(=O)c1ccccc1NC(=O)C1CCN(c2ncnc3c2nc2n3CCCCC2)CC1	-7.3%
O=C(Cc1ccccc1F)Nc1ccc2c(N3CCCCC3)ncnc2c1	12.6µM*
CN1N=C(C(=O)N2CCCC(CCc3ccc(F)c(F)c3)C2)CCC1=O (configuration not stated)	1.4%
N#Cc1cccc(NC(=S)N[C@H]2CO[C@H]3[C@@H]2OC[C@@H]3n2nnnc2Oc2ccc3c(c2)OCO3)c1	-28.8%
SMILES	Pf Dd2 inh
c1ccc(-c2noc(-c3ccn4c(CN5CCOCC5)nnc4c3)n2)cc1	-6.2%
Cc1ccnc(NC(c2ccccc2F)c2ccc3cccnc3c2O)c1 (configuration not stated)	6.31µM*
COc1ccc(C(=O)NCC2c3cc(OC)c(OC)cc3CCN2C(=O)Nc2ccccc2F)cc1 (configuration not stated)	i
O=C(Cn1ncc2c3ccccc3n(Cc3ccc(Cl)cc3)c2c1=O)NCCCc1ccccc1	33.8%[0.594 µM]
Cc1noc(C)c1-c1cc2c(c(-c3ccccc3)c1)C(=O)N(C)C2	i
O=C(c1ccc(Oc2ccc(CN3CCCC3)cc2F)nc1)N1CCCCC1	7.08µM*
COC1C(=O)N(c2cccc(F)c2)C12CCN(C(=O)CCc1c[nH]c3ccccc13)CC2 (configuration not stated)	7.94µM*
Cc1nc(N2CCC(C(=O)NC3CCc4ccccc43)CC2)cc(C(F)(F)F)n1 (configuration not stated)	-15.2%
COc1ccc(C(=O)N2C[C@@H]3C[C@H](C2)c2c(NC(=O)Nc4ccccc4)ccc(=O)n2C3)cc1	-7.4%
COCCNC(=O)Cc1ccc(N(Cc2ccc(C)cc2)C(=O)c2ccco2)cc1	5.62µM*
COc1c(F)cccc1CN1CCOc2cc([S+](N)(=O)[O-])ccc2C1	i
COc1cccc(N2C(=O)NC(=NC3CCCC3)C23CCN(C(=O)c2ccccc2OC)C3)c1 (configuration not stated)	-16.1%
CN(Cc1cccnc1)c1nc2c(c(=O)[nH]1)CCN(Cc1ccc(C#N)cc1)CC2	i[5.79 µM]
COCCNC(=O)c1ccc(OC2CCN(Cc3ncc[nH]3)CC2)c(Cl)c1	-22.9%
CCOc1ccc(NC(=O)c2sc3nc4n(c(=O)c3c2C)CCCC4)cc1	-8.9%
O=C(Nc1ccc(C(F)(F)F)cc1)C1CCCN(S(=O)(=O)c2cccc3cccnc23)C1 (configuration not stated)	11.2µM*
COC1CN(c2cccc(F)c2)C12CCN(C(=O)CCC1CCCC1)CC2 (configuration not stated)	-16.1%
O=C1CSC2(C(=O)N(Cc3cccc(F)c3)c3ccccc32)N1c1cccc(C(F)(F)F)c1 (configuration not stated)	-8.6%
CCC(=O)N1CCc2cc(Br)cc(S(=O)(=O)CCC(=O)NCCc3ccc(C)cc3)c21	-12.6%
CCCC(=O)N1CCc2cc(OC)c(OC)cc2C1COc1ccc(C(=O)OC)cc1 (configuration not stated)	10µM*
COc1ccc(Cc2nc3ccc(C(=O)NCCN4CCOCC4)cc3o2)cc1	-6.5%
CC(C)C[C@@H]1N[C@H](C(=O)NC2CCC2)Cc2c[nH]c3cccc1c23	-15.9%[44.1 µM]
CN(C)C[C@@H]1CN(Cc2ccccc2)C[C@H]1NC(=O)c1ccn(C)n1	5.5%
CCc1nc2c(c(-c3ccc(Cl)cc3)n1)CCN(CCC(C)C)CC2	-19.4%
C[C@@]1(O)CCN(C(=O)c2ccc(-c3noc(C4CC4)n3)cc2)C[C@@H]1O	-17.3%
SMILES	Pf Dd2 inh
Cc1cccc(-c2ccc3c(c2)C(=O)N2CC[C@H](NC(=O)NC(C)C)C[C@H]2C(=O)N3)c1C	-4.5%[44.1 µM]
CN(Cc1cccnc1)c1nc2c(c(=O)[nH]1)CCN(Cc1ccc(Cl)c(F)c1)CC2	20.1%[5.79 µM]
CC(C)NC(=O)[C@@H]1C[C@@H](N)CN1C(=O)c1cccc(C#CC(C)(C)O)c1	-10.4%
COc1ccccc1CCC(=O)NC(C)C(=O)N1CCN(c2ccccn2)CC1 (configuration not stated)	i
O=C1N(Cc2ccccn2)C[C@H]2CN(C3CCC3)CCN12	-9.4%[44.1 µM]
CC(C)N1C(=O)C2(CCCC2)C1C(=O)Nc1ccccc1 (configuration not stated)	10.8%
COCCN1CC(C(=O)N2CCN(c3ncccc3C#N)CC2)CCC1=O (configuration not stated)	13.1%
COc1ccc(NC(=O)c2ccc3c(c2)C(O)CCCCCN3C)cn1 (configuration not stated)	-40.2%
Cc1cc(C(=O)N2CCCCCCNC(=O)[C@@H]3CCCC[C@@H]32)nn1C	3.3%
COc1ccc(-c2cc(C[C@H]3CNCC[C@H]3CC(=O)NCc3cccnc3)no2)cc1	-8.0%[44.1 µM]
COc1cccc(NC(=O)c2cc3c(-c4ccc(Cl)cc4)nn(C)c3s2)c1	3.16µM*
CCOc1cccc(CC(=O)NCc2ccc3c(c2)CCN3C(=O)c2cccc(C)c2)c1OCC	-14.1%
